According to article PMC4552634, “A New Set of Chemical Starting Points with Plasmodium falciparum Transmission-Blocking Potential for Antimalarial Drug Discovery” (PLoS ONE, 2015):
The whole screen tested about 13,000 compounds, of which about 3,200 (25%) showed an effect of 50% or more. Some of the results follow.

system: P. falciparum stage V gametocytes; parameters: BacTiter-Glo ATP luminescence viability of purified stage V gametocytes in 384-well plates, per cent inhibition versus DMSO; details: 48 h, 5 µM; inhibitor

| SMILES | % Inhibition |
| --- | --- |
| CCc1cccc(-c2cc(=N)n(C)c3nc(N)[nH]c(=O)c23)c1 [TCMDC-137737] | -30.45% |
| OC(CNCc1ccccc1OCc1ccccc1)c1cccc(Br)c1 (stereo not drawn) [TCMDC-140734] | 51.74% |
| Brc1cc2c(cc1C=NNc1nc(Nc3ccccc3)nc(Nc3ccccc3)n1)OCO2 [TCMDC-124195] | 14.96% |
| O=C(/C=C/c1ccc(Cl)c(Cl)c1)NC1CCC(N2CCC(c3c[nH]c4ccc(O)cc34)CC2)CC1 (stereo not drawn) [TCMDC-139812] | 98.54% |
| Cc1cc(Nc2cc(Cl)cc(Cl)c2)nc(N)n1 [TCMDC-123780] | 13.41% |
| O=C(/C=C/c1ccc(C(F)(F)F)cc1)NCCCCCN1CCCN(C(=O)Nc2ccc(Cl)c(C(F)(F)F)c2)CC1 [TCMDC-136105] | -22.56% |
| Cn1cncc1C(=O)Nc1cccc(-c2cccc(-c3nc4ccc(F)cc4[nH]3)c2)c1 [TCMDC-137058] | 82.61% |
| O=C(NC1CCN(CCCc2ccccc2)CC1)c1ccc(-c2cccc(C(F)(F)F)c2)s1 [TCMDC-134323] | -38.84% |
| CCc1ccccc1N1CCN(CCCCNC(=O)c2ccc(NC(=O)c3ccc(Cl)cc3)cc2)CC1 [TCMDC-138192] | 63.87% |
| CN1CC=C(c2c[nH]c3ccc(-c4ccccc4)cc23)CC1 [TCMDC-138962] | -5.151% |
| Cc1[nH]c(C)c(-c2ccc(OCc3cc(F)cc(F)c3)nc2)c(=O)c1Cl [TCMDC-135676] | 67.03% |
| N#Cc1ccc(-c2ccc(C(=O)NCCCCN3CCC(n4cnc5ccccc54)CC3)cc2)cc1 [TCMDC-138796] | -25.18% |
| C=CCOc1ccc(C2C(C(=O)OC)=C(C)NC3=C2C(=O)c2ccccc23)cc1OC (stereo not drawn) [TCMDC-125383] | -17.47% |
| Cc1cc(OCc2ccccc2)c(OCc2ccccc2)cc1C(O)CN(C)Cc1ccccc1 (stereo not drawn) [TCMDC-131246] | 18.13% |
| CC(C)Oc1ccc(CCCON2C(N)=NC(N)=NC2(C)C)cc1 [TCMDC-131759] | 12.88% |
| OC(CN1CCN(Cc2ccccc2)CC1)Cn1c(-c2ccccc2)c(-c2ccccc2)c2ccccc21 (stereo not drawn) [TCMDC-124021] | 9.388% |
| N#Cc1ccc(-c2nc(CO)c(C(=O)NCCCCN3CCC(c4ccc5c(c4OCC(N)=O)CCCC5)CC3)s2)cc1 [TCMDC-138872] | -1.012% |
| C=CCc1ccc(C2CCN(CCCCNC(=O)c3ccc(NC(=O)c4ccc(Cl)cc4)cc3)CC2)cc1 [TCMDC-138355] | 87.45% |
| CCNc1cc(C)nc(Nc2ccccc2)n1 [TCMDC-134006] | 18.88% |
| CCNc1cc(C(=O)N[C@@H](Cc2ccccc2)[C@H](O)CNC2(C(C)C)CCC2)cc(N2CCCCS2(=O)=O)c1 [TCMDC-135375] | 21.07% |
| O=C(Nc1ccc2c(c1)CCC2)N[C@H]1CCN(Cc2ccc(OCCCN3CCCCC3)cc2)C1 [TCMDC-141790] | 89.55% |
| COc1ccc(Cl)cc1N1CCN(CCCNC(=O)c2ccc(-c3nc4ccncc4[nH]3)c(Br)c2)CC1 [TCMDC-140145] | -23.34% |
| Cc1[nH]nc2cc(Nc3ccnc(Nc4cccc(CN5CCOCC5)c4)n3)ccc12 [TCMDC-138632] | 3.491% |

| SMILES | % Inhibition |
| --- | --- |
| Cc1cnc(Nc2ccccc2)nc1NCCC(=O)Nc1ccccc1 [TCMDC-134914] | 19.34% |
| CCOc1cc(C(=O)Nc2ccc3nc(N4CCN(C)CC4)cc(C)c3c2)cc(OCC)c1OCC [TCMDC-123589] | -11.34% |
| O=c1[nH]ccc2nc(N[C@@H]3CCNC3)nc(Nc3cc(Cl)cc(Cl)c3)c12 [TCMDC-135052] | 102.4% |
| O=C(Nc1ccccc1)c1nn(CCCN2CCC(N3CCCC3)CC2)cc1-c1ccc(Cl)c(Cl)c1 [TCMDC-141727] | 76.09% |
| COc1ccc2nc(C)cc(NN=Cc3ccncc3)c2c1 [TCMDC-142017] | 88.79% |
| Cc1cccc2[nH]c(-c3cccc(-c4ccc(NC(=O)CS(C)(=O)=O)cc4)c3)nc12 [TCMDC-136851] | -1.399% |
| Fc1ccc2nc(-c3ccc(-c4ccc(CN5CCCCC5)cc4)s3)[nH]c2c1 [TCMDC-133897] | -55.88% |
| Cc1ccc2[nH]c(C)c(Br)c(=O)c2c1 [TCMDC-124347] | 65.99% |
| COc1cc(F)c2ncc(F)c([C@@H](O)CN3CCC(NCc4cc5c(cn4)OCCO5)CC3)c2c1 [TCMDC-135378] | -21.41% |
| O=C(COc1ccc(F)cc1)NC1CCN(c2ccnc3cc(Cl)ccc23)C1 (stereo not drawn) [TCMDC-133397] | -4.375% |
| FC(F)(F)c1ccc2[nH]c(-c3ccc(-c4ccc(CN5CCN(c6cnccn6)CC5)cc4)cc3)nc2c1.O=C(O)C(F)(F)F [TCMDC-132678] | -10.34% |
| C=C[C@H]1CN(CCCCCCC)CC[C@H]1CC(=O)Nc1cnnc2ccc(OC)cc12 [TCMDC-139791] | 45.94% |
| O=C(Nc1nccs1)c1cc(-c2cccnc2)nc2ccc(Br)cc12 [TCMDC-125215] | -12.6% |
| CO/C(=C\C=C\c1cc2cc(Cl)c(Cl)cc2[nH]1)C(=O)NC1CCN(CCCc2ccccc2)CC1 [TCMDC-139657] | 70.65% |
| C[C@H](NC(=O)c1c(CN2CCC(N3CCCCC3)CC2)c(-c2ccccc2)nc2cc(O)ccc12)C1CCCCC1 [TCMDC-140408] | 25.99% |
| CCN(CC)CCCNCc1ccc(-c2ccc(C(F)(F)F)cc2)cc1 [TCMDC-141087] | 65.86% |
| O=C(Nc1cccc(-c2ccc(-c3nc4ccc(C(F)(F)F)cc4[nH]3)cc2)c1)Nc1ccc(F)c(F)c1F [TCMDC-133224] | -27.79% |
| Cc1cc(N)c2cc(NC(=O)c3cccc(C(=O)Nc4ccc5nc(C)cc(N)c5c4)c3)ccc2n1 [TCMDC-139410] | 73.19% |
| O=C(NCCCCN1CCC(c2ccc3ccccc3c2)CC1)c1ccc(NC(=O)c2ccc(Cl)cc2)cc1 [TCMDC-138378] | -9.216% |
| COc1cc2c(Nc3ccc(Br)cc3F)ncnc2cc1OCC1CCN(C)CC1 [TCMDC-123476] | 19.55% |
| COc1ccc(-c2nc(-c3ccc([N+](=O)[O-])cc3)no2)cc1OC [TCMDC-125731] | 16.37% |
| O=C(NCCc1ccc(Cl)c(Cl)c1)c1ccc(CNC(=O)c2ccc(O)c(-c3ccc(Cl)c(Cl)c3)c2)cc1 [TCMDC-140872] | 8.428% |
| Cc1ccc(S(=O)(=O)NC2=NC(C)(C)N(OCc3ccc(Cl)c(Cl)c3)C(N)=N2)cc1 [TCMDC-131711] | 22.12% |

| SMILES | % Inhibition |
| --- | --- |
| Nc1cc2c(C3CCN(CC4CCN(C(=O)/C=C/c5ccc(Cl)c(Cl)c5)CC4)CC3)c[nH]c2cn1 [TCMDC-140133] | 101.5% |
| Fc1ccc(-c2cc3ncnc(N4CCN(CCN5CCCC5)CC4)c3s2)cc1 [TCMDC-125053] | 6.032% |
| COc1cc(NC(=O)/C=C/c2cc(F)cc(F)c2F)cc(OCCN2CCC(O)(c3ccccc3)CC2)c1 [TCMDC-140936] | -10.33% |
| O=C(Nc1ccccc1)Nc1ccc(-n2ccc(C(F)(F)F)n2)cc1 [TCMDC-123480] | -19.16% |
| O=C(Cc1ccc(NC(=O)c2ccc(O)c(-c3ccc(Cl)c(Cl)c3)c2)cc1)NCc1cccc(C(F)(F)F)c1 [TCMDC-140835] | -7.918% |
| O=C(NC1CCC1)C1CCN(C(c2ccccc2)c2cc(F)cc(F)c2)CC1 (stereo not drawn) [TCMDC-135514] | -3.594% |
| CC(C)(C)OC(=O)N(Cc1cc(-n2nnnc2C(F)(F)F)ccc1O)[C@H]1CCCN(C(=O)OC(C)(C)C)[C@H]1c1ccccc1 [TCMDC-132022] | -21.48% |
| NC1CCN(c2nc(NCCCc3ccc(O)cc3)nc(NCc3ccccc3-c3ccccc3)n2)CC1 [TCMDC-133390] | 36.08% |
| O=C(O)C(F)(F)F.OC1CCCN(Cc2ccc(-c3ccc(-c4nc5cc(F)ccc5[nH]4)cc3)cc2)C1 (stereo not drawn) [TCMDC-133833] | -10.21% |
| CCn1ncc2c(N3CCCC3=O)cc(C(=O)N[C@@H](Cc3ccccc3)[C@H](O)CNC(C)(C)c3cccc(OC)c3)cc21 [TCMDC-135063] | 45.35% |
| COc1c(C)cc(I)cc1CNCCCNc1cc(=O)c2ccccc2[nH]1 [TCMDC-140056] | -89.66% |
| Cc1cc(C(F)(F)F)cc(-n2ncc(-c3ccc(C(=O)NCCNCc4ccccc4)cc3)c2N)n1 [TCMDC-136659] | -53.07% |
| O=[N+]([O-])c1cccc(S(=O)(=O)N2CCN(CC(O)COc3ccc(-c4ccccc4)cc3)CC2)c1 (stereo not drawn) [TCMDC-125015] | -58.05% |
| COc1ccc2nccc([C@@H](O)CN3C4CCC3CC(NCc3ccc5c(n3)NC(=O)CS5)C4)c2n1 (stereo partly drawn) [TCMDC-134697] | 50.82% |
| CC1CCCN(c2ccc(NC(=O)c3cccs3)cc2[N+](=O)[O-])C1 (stereo not drawn) [TCMDC-124625] | 1.853% |
| O=C(O)C(F)(F)F.OCC1CCN(Cc2cccc(-c3ccc(-c4nc5cc(C(F)(F)F)ccc5[nH]4)s3)c2)CC1 [TCMDC-133126] | 5.885% |
| NS(=O)(=O)c1cccc(Nc2nccc(-c3c(-c4cccc(NC(=O)c5c(F)cccc5F)c4)nn4ccccc34)n2)c1 [TCMDC-135780] | -65.73% |
| COc1ccc(CC(=O)NC(CCCN2CCC(c3ccccc3)CC2)c2ccc(Cl)c(Cl)c2)cc1OC (stereo not drawn) [TCMDC-141901] | -2.836% |
| O=C(NCCCN1CCCC1=O)c1cnc(N2CCC(Oc3ccccc3)CC2)c(Cl)c1 [TCMDC-134054] | 50.82% |
| CO/C(=C\C=C\c1cc2cc(Cl)c(Cl)cc2[nH]1)C(=O)NCCCN1CCN(c2cccc(CCO)c2)CC1 [TCMDC-139549] | -37.75% |
| O=C(/C=C/c1ccc(Cl)c(Cl)c1)NC1CCC(CN2CCC(Cc3cc4ccccc4[nH]3)CC2)CC1 (stereo not drawn) [TCMDC-140232] | -17.26% |
| Cc1ccc(S(=O)(=O)n2cc(-c3ccnc(N)c3)c3cc(Br)cnc32)cc1 [TCMDC-134306] | -5.282% |
| O=C(Nc1ccc(-c2nc3ccccc3[nH]2)cc1)c1ccc([N+](=O)[O-])s1 [TCMDC-123726] | 9.602% |
